Laboratory results taken from PubChem BioAssay (NCATS).
Inconclusive results are not listed. Entries that show only a call come without a potency. The source made the active and inactive calls. Calls follow the shape of the full dose curve.

test: Confirmatory qHTS for VERO E6 Cytotoxicity Assay: Counterscreen for SARS-CoV-2 CPE Assay (AID 1508605); conditions: cell viability luminescence; series mostly up to 20 µM; also: nearly all actives have a fitted effect of over 60% in size
Potency is read from the fitted curve at half-maximal effect.

Row | SMILES | Potency
1 | CC1CCN(C(c2ccc(F)cc2)c2ccc(C(C)C(=O)O)cc2-c2ccc(C(F)(F)F)cc2)CC1 (configuration not stated) | 11.2 µM (active)
2 | COc1ccc(NC(=O)c2ccc(-c3ccc(-c4nnc(C)o4)cc3C)cc2)cc1N1CCN(C)CC1 | inactive
3 | Cc1nc(C)c(CN2CCN(C(c3ccc(F)cc3)c3ccc(F)cc3)CC2)nc1C | inactive
4 | Cc1cnc(NC(=O)c2cc(S(=O)(=O)N(C)C)ccc2N2CCCC2)s1 | inactive
5 | C[C@H](NC(=O)[C@H](Cc1ccccc1)NC(=O)OCc1ccccc1)C(=O)CF | inactive
6 | CC(C)(C[C@@](O)(Cc1cc2ccncc2[nH]1)C(F)(F)F)c1cc(F)ccc1O | inactive
7 | CO[C@H]1/C=C\C=C(\C)C(=O)NC2=CC(=O)C(NCCN(C)C)=C(C[C@@H](C)C[C@H](OC)[C@H](O)[C@@H](C)/C=C(/C)[C@@H]1OC(N)=O)C2=O | 5.62 µM (active)
8 | C=CC(C)(C)c1[nH]c2ccccc2c1C1=C(O)C(=O)C(c2c[nH]c3c(CC=C(C)C)cccc23)=C(O)C1=O | 3.98 µM (active)
9 | CS(=O)(=O)NCC1CCC(Nc2nc3c(s2)CCSc2ccccc2-3)CC1 (configuration not stated) | inactive
10 | O=C1c2ccccc2-c2nc3nnnn3nc21 (tested in a mixture with another compound) | 1.12 µM (active)
11 | C[C@@H]1CN(CC(=O)N2CC(C)(C)c3ncc(Cc4ccc(F)cc4)cc32)[C@@H](CN2CCOC[C@H]2C)CN1 | inactive
12 | NC(=O)c1cnc(N[C@@H]2CCCC[C@@H]2N)nc1Nc1cccc(-n2nccn2)c1 | inactive
13 | CC(C)(C)c1ccc(C(=O)Nc2cc(Cl)c(Br)cc2C(=O)O)cc1 | 10 µM (active)
14 | O[C@H]1[C@H]2c3cc4c(cc3CN3CCC(=C[C@@H]1O)[C@H]23)OCO4 | 3.16 µM (active)
15 | COc1ccc(NS(=O)(=O)c2sc3ccc(Cl)cc3c2C)cc1N1CCNCC1 | inactive
16 | C=C1Cc2c(Cl)cc3[nH]c4c5c3c2[C@@]2(O)[C@@H]1C[C@@H]2C(C)(C)O[C@H]5C1CC[C@@]2(O)[C@@]35O[C@@H]3[C@H]3OC(C)(C)[C@H]3O[C@H]5CC[C@]2(C)[C@@]41C (some centres not stated) | inactive
17 | O=C(/C=C/c1ccccc1)NC(NC(=S)Nc1cccc2cccnc12)C(Cl)(Cl)Cl (configuration not stated) | inactive
18 | COc1ccc2c(c1)CN(C(=O)CCN1CCC(Cc3ccccc3)CC1)CCS2 | inactive
19 | Cc1ccc(-c2c(C(=O)CCl)n(CCCO)c3ncnc(N)c23)cc1 | inactive
20 | CCCc1cc(C)[nH]c(=O)c1CNC(=O)c1cc(-c2ccnc(N3CCN(C)CC3)c2)cc2c1cnn2C(C)C | inactive
21 | COc1cc2nc(N3CCCCC3)nc(NC3CCN(Cc4ccccc4)CC3)c2cc1OC | 10 µM (active)
22 | COc1cc(N(C)CCN(C)C)c(N)cc1Nc1nccc(-c2cn(C)c3ccccc23)n1 | inactive
23 | CN(C)CCN(Cc1ccccc1)C(=O)c1cc(-c2ccc(F)cc2)n2nc(C(C)(C)C)cc2n1 | inactive
24 | COC(=O)Nc1cc(Nc2cc(NC3CC3)c3ncc(C#N)n3n2)c(Cl)c(N2CCN(C)CC2)c1 | 2.51 µM (active)
25 | CCC(C)CNCC(=O)N1CCc2sccc2C1COc1cccc(C)c1 (configuration not stated) | inactive
26 | CN(C)CCN(Cc1ccc(-c2ccc(CNCCc3ccccc3)cc2)cc1)C(=O)CCC1CCCC1 | 3.98 µM (active)
27 | O=C1NC(=O)c2cc(Nc3ccc(F)cc3)c(Nc3ccc(F)cc3)cc21 | 11.2 µM (active)

test: Confirmatory qHTS for activators (rescue) of SARS-CoV-2 Cytopathic Effect (CPE) (AID 1508606); conditions: Vero E6 SARS-CoV-2 CPE rescue, viability luminescence; series mostly up to 20 µM; also: nearly all actives have a fitted effect of over 70% in size

Row | SMILES | Potency
28 | CCN(CC)CC1CCN(c2ncc3ncnc(Nc4ccc(F)c(Cl)c4)c3n2)CC1 | inactive
29 | CCC(CC)COC(=O)[C@H](C)N[P@](=O)(OC[C@H]1O[C@@](C#N)(c2ccc3c(N)ncnn23)[C@H](O)[C@@H]1O)Oc1ccccc1 | 10 µM (active)
30 | COc1cc2nc(N3CCCCC3)nc(NC3CCN(C)CC3)c2cc1OC | 3.55 µM (active)
31 | Fc1ccc2c(CCNCc3cccc(OCC(F)(F)C(F)F)c3)c[nH]c2c1 | 10 µM (active)
32 | CC1CCN(C(c2ccc(F)cc2)c2ccc(C(C)C(=O)O)cc2-c2ccc(C(F)(F)F)cc2)CC1 (configuration not stated) | inactive
33 | COc1ccc(NC(=O)c2ccc(-c3ccc(-c4nnc(C)o4)cc3C)cc2)cc1N1CCN(C)CC1 | 6.31 µM (active)
34 | Cc1cnc(NC(=O)c2cc(S(=O)(=O)N(C)C)ccc2N2CCCC2)s1 | 2.82 µM (active)
35 | C[C@H](NC(=O)[C@H](Cc1ccccc1)NC(=O)OCc1ccccc1)C(=O)CF | 0.126 µM (active)
36 | C=CC(C)(C)c1[nH]c2ccccc2c1C1=C(O)C(=O)C(c2c[nH]c3c(CC=C(C)C)cccc23)=C(O)C1=O | inactive
37 | O=C1c2ccccc2-c2nc3nnnn3nc21 (tested in a mixture with another compound) | inactive
38 | COc1ccc(NS(=O)(=O)c2sc3ccc(Cl)cc3c2C)cc1N1CCNCC1 | 10 µM (active)
39 | COc1ccc2c(c1)CN(C(=O)CCN1CCC(Cc3ccccc3)CC1)CCS2 | 4.92 µM (active)
40 | CN(C)CCN(Cc1ccccc1)C(=O)c1cc(-c2ccc(F)cc2)n2nc(C(C)(C)C)cc2n1 | inactive
41 | COC(=O)Nc1cc(Nc2cc(NC3CC3)c3ncc(C#N)n3n2)c(Cl)c(N2CCN(C)CC2)c1 | inactive
42 | CN(C)CCN(Cc1ccc(-c2ccc(CNCCc3ccccc3)cc2)cc1)C(=O)CCC1CCCC1 | inactive
